VACV E9 pol inh – blocks vaccinia virus processive DNA synthesis; in vitro processive DNA synthesis, absorbance read-out; hits give low values; normalized absorbance, % (no concentration beside the values); 46,000 tested, 0.94% active; in the data active = normalized absorbance mostly below about 85%, no sharp cut-off; inactive = mostly above about 86%
Starred values were filed as active, the others as inactive; ! = not active in a repeat. Only a selection was taken, and hits are over-represented in it overall.

SMILES | VACV E9 pol inh
COc1ccc2nc(Nc3ccccc3)sc2c1 | 96
O=C(COc1cccc(Cl)c1)Nc1ccc(OC(F)(F)F)cc1 | 99
O=S(=O)(c1ccc(Br)s1)N1CCN(Cc2ccccc2)CC1 | 105
COc1ccc2c(c1)C=C(C(=O)Nc1ccccc1)CO2 | 103
CC(=O)Nc1cc(C(=O)NCCc2ccc(C)cc2)ccc1Sc1ccc(C)cc1 | 106
Cn1c(=NC(=O)c2c(F)cccc2F)sc2cc(S(C)(=O)=O)ccc21 | 94
O=S(=O)(NCCN1CCCC1)c1cc2ccccc2s1 | 112
COc1ccc(C(=O)N2CCc3cc(OC)c(OC)cc3C2C)cc1 (configuration not stated) | 91
O=C(NC(Cc1ccccc1)C(=O)O)c1cccs1 (configuration not stated) | 102
Cc1ccc2oc(=O)c3cc(C(=O)NCCN4CCN(Cc5ccccc5)CC4)sc3c2c1 | 98
Cc1ccc(/C(O)=C/c2nc3ccccc3[nH]c2=O)cc1C | 100
COc1ccc(/C=C2\SC(=O)NC2=O)cc1 | 97
Oc1c(Cl)cc(Cl)cc1Sc1cc(Cl)cc(Cl)c1O | 60*
O=C(/C=C/c1ccco1)NCCc1ccccc1 | 102
CCN1/C(=C/c2scc[n+]2C)C=C(C)c2cc(OC)c3ccccc3c21 | 27*
NC(N)=NC(=O)c1nc(Cl)c(N)nc1N | 63*!
O=C(Nc1ncn[nH]1)Nc1cccc2ccccc12 | 100
CN(C)CCCNc1c2c(nc3ccccc13)CCC2 | 27*
Cc1cc(C)c2nc(NC(=O)CCOc3ccccc3)sc2c1 | 97
O=C(Nc1ccc(Cl)cc1)C1=Cc2ccccc2OC1 | 65*
CC(C)Nc1ccc(Nc2ccccc2)cc1 | 96
Cc1cccc(N(C)C(=O)c2ccc3c(=O)n4c(nc3c2)CCCCC4)c1 | 103
CCOC(=O)c1cnn(C(=O)c2ccc(-n3c(C)ccc3C)cc2)c1N | 66*
CCN(CC)S(=O)(=O)c1ccc(-c2nc3ccccc3s2)cc1 | 99
Fc1cccc(CSCc2c(F)cccc2Cl)c1 | 108
SMILES | VACV E9 pol inh
COc1ccccc1OCCn1cc(/C=C2/SC(=S)NC2=O)c2ccccc21 | 100
CN(Cc1ccccc1)C(=O)CNc1ccc(Br)cc1 | 102
O=C(Cc1ccc(Cl)cc1)c1ccc(Cl)cc1 | 79*
COc1cccc(/C(O)=C2\C(=O)C(=O)N(c3ccccn3)C2c2ccccc2)c1 (configuration not stated) | 94
C=CCn1c(SCC(=O)O)nnc1-c1sc2ccccc2c1Cl | 100
Nc1c(Br)cc2oc(-c3ccccc3F)nc2c1Br | 104
CCOC(=O)c1nc2ccccc2c(=O)n1/N=C/c1cc(Cl)cc(Cl)c1O | 100
O=C(CCCCn1c(=O)[nH]c2ccsc2c1=O)N1CCCCC1 | 90
O=C(O)c1ccc2c(c1)NC(=O)C(CSCc1ccccc1Cl)N2 (configuration not stated) | 39*
CCSC1=C(C#N)C(=O)NC(/C=C/c2ccccc2)S1 (configuration not stated) | 108
Cc1nn(C(=O)COc2ccc(Cl)cc2Cl)c(N)c1-c1ccccc1 | 100
O=C(CC(SCc1ccc(Cl)cc1)C(=O)O)c1ccc(Cl)cc1 (configuration not stated) | 97
CN1C=C/C(=C\c2cc[n+](C)c3ccccc23)c2ccccc21 | 84*
Cc1cc(Nc2ccccc2)n2cnnc2n1 | 88
COC(CNC(=O)c1cc2c(C)nc3ccccc3c2o1)OC | 91
CCCNC(=O)c1ccc2ccccc2c1 | 106
COc1cccc(-n2nnnc2S(=O)(=O)Cc2ccccc2)c1 | 101
COC(CN(C)C(=O)c1cc2c(C)nc3ccccc3c2o1)OC | 96
COc1ccc(-n2c3c(cc(C(N)=O)c2=O)C(=O)CC(C)(C)C3)cc1 | 100
Cc1cc(NCc2ccco2)c2ccccc2n1 | 100
O=C(O)c1ccc(/C=N/N2C(=O)c3cccc4cccc(c34)C2=O)cc1 | 102
Cc1nnc(NC(=O)CSc2nnc(Cc3cccn3C)n2-c2ccc(F)cc2)s1 | 97
O=C(Nc1ccc2c(c1)nc1n2CCN(c2ccccc2)C1)c1ccccc1 | 95
c1ccc2cc(CNCCc3ccc4c(c3)OCO4)ccc2c1 | 105
CCOC(=O)N1CCN(c2cc(NCCC(=O)O)c3c4c(onc24)-c2ccccc2C3=O)CC1 | 70*
SMILES | VACV E9 pol inh
Cc1ccc(Cn2nnc3c(=O)n(Cc4cccc(C)c4)cnc32)cc1 | 96
CC1CCCN(CCCNC(=O)C2CCCN(c3ncnc4c3nc3n4CCCCC3)C2)C1 (configuration not stated) | 101
O=C(NCCCN1CCCC1)c1cc2c(Cl)nc3ccccc3c2s1 | 33*
Cc1ccccc1Nc1nccc(N(C)C)c1C#N | 82*
COc1ccc(N/C=C(/C#N)c2cccs2)cc1 | 104
Cc1ccc(CCNC(=O)c2cc3c(=O)oc4ccc(C)cc4c3s2)cc1 | 103
CSc1ncc(Cl)c(C(=O)Nc2nnc(SCc3ccc(F)cc3)s2)n1 | 68*
COc1ccc2[nH]c(O)c(N=O)c2c1 | 100
O=C(O)/C=C/c1ccc(-c2cccc(C(F)(F)F)c2)o1 | 100
O=C(COc1ccc2ccccc2c1)NCc1ccc2c(c1)OCO2 | 106
NNC(=O)C1=CC(C(=O)c2cccs2)=NN(c2ccccc2)C1C(=O)NN (configuration not stated) | 90
O=C(O)Cn1c2c(c3ccccc31)CSc1ccc(Cl)cc1-2 | 71*
CCOC(=O)c1cnc2c(ccc3ccccc32)c1NCCOC(=O)C(C)(C)C | 100
COc1ccc(NC(=O)Nc2ccc(OC)c(OC)c2)cc1OC | 100
O=C(O)CCNc1ccccc1C(=O)O | 100
COc1ccc(-c2ccnc(SCC(=O)c3ccc(Cl)cc3)n2)cc1 | 99
O=C(CC(=O)c1ccccc1)Nc1cc(C(F)(F)F)ccc1Cl | 100
CCC(=O)n1nc(-c2ccco2)nc1SC | 99
COC(=O)CNC(=O)c1cc2c(=O)[nH]c3ccccc3c2s1 | 97
CCN(CCCNc1nc(=S)[nH]c2ccccc12)c1ccccc1 | 102
O=C(CCCC(=O)c1ccccc1)Nc1ncn[nH]1 | 73*
CCNc1nc(SCC(=O)NC(=O)NCc2ccccc2)nc2sc3c(c12)CCN(C)C3 | 94
CSC(=S)N(C)c1nc2ccccc2s1 | 94
C/C(=C\C#N)Nc1cccc(C(F)(F)F)c1 | 100
O=C(c1ccc(Oc2ccccc2)cc1)N1CCN(c2ccccn2)CC1 | 97
SMILES | VACV E9 pol inh
CN1C(=O)/C(=C(\C#N)C(=O)Nc2cc(Cl)ccc2Cl)c2ccccc21 | 102
COc1ccc2c(c1)oc(=O)c1ccccc12 | 92
CN(C)Cc1c(O)ccc2cc(-c3nc4ccccc4[nH]3)c(=O)oc12 | 99
CCCc1cc2c(-c3ccccc3)cc(=O)oc2cc1OC(C)=O | 99
O=C(O)c1ccc(CSCc2ccccc2)o1 | 92
CCOC(=O)c1[nH]ncc1Sc1ccc(Cl)cc1 | 101
